CYP2C9 inh – inhibitors of human CYP2C9; inhibition, % at 5 µM; P11712; 20% of 96,000 active; CYP2C9 Supersomes, luciferin-H conversion, luminescence; AID 777;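 active = blocking of liver enzyme CYP2C9 beyond about 50% at 5 µM, limit read from the data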
CYP2C19 activ – increases human CYP2C19 enzyme activity; recombinant CYP2C19, luciferin-H EGE luminescence; active compounds read high; 0 = fully inhibited enzyme, 1 = untreated enzyme; activation factor at 5 µM; AID 1025; 96,000 tested, under 10 active;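 active = activation factor of at least 2 at 5 µM in the primary screen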;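 note: 0 = wells with 2.5 mM tranylcypromine and 1 = vehicle-only wells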
CYP2C19 inh – blocks human cytochrome P450 2C19 | 21% of 96,000 active | CYP2C19 Supersomes, luciferin-H EGE luminescence, 30 min | inhibition, % at 5 µM | P33261;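 active = CYP2C19 inhibition above a set limit at 5 µM in the primary screen, cut at about 50% in these data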;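 note: plate controls were negative control wells for no effect and 2.5 mM tranylcypromine positive control for full effect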
Cav3 T inh – inhibitors of human Cav3.2 T-type calcium channel; O95180; Cav3.2-expressing cells, Fluo-4 calcium fluorescence FDSS; active compounds read low; B-score at 10 µM; 4% of 100,000 active;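 active = single-dose well whose peak fluorescence ratio is a statistical outlier from its plate by either plate-standardised score or position-corrected B-score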
Target sequence (O95180 whole entry, looked up): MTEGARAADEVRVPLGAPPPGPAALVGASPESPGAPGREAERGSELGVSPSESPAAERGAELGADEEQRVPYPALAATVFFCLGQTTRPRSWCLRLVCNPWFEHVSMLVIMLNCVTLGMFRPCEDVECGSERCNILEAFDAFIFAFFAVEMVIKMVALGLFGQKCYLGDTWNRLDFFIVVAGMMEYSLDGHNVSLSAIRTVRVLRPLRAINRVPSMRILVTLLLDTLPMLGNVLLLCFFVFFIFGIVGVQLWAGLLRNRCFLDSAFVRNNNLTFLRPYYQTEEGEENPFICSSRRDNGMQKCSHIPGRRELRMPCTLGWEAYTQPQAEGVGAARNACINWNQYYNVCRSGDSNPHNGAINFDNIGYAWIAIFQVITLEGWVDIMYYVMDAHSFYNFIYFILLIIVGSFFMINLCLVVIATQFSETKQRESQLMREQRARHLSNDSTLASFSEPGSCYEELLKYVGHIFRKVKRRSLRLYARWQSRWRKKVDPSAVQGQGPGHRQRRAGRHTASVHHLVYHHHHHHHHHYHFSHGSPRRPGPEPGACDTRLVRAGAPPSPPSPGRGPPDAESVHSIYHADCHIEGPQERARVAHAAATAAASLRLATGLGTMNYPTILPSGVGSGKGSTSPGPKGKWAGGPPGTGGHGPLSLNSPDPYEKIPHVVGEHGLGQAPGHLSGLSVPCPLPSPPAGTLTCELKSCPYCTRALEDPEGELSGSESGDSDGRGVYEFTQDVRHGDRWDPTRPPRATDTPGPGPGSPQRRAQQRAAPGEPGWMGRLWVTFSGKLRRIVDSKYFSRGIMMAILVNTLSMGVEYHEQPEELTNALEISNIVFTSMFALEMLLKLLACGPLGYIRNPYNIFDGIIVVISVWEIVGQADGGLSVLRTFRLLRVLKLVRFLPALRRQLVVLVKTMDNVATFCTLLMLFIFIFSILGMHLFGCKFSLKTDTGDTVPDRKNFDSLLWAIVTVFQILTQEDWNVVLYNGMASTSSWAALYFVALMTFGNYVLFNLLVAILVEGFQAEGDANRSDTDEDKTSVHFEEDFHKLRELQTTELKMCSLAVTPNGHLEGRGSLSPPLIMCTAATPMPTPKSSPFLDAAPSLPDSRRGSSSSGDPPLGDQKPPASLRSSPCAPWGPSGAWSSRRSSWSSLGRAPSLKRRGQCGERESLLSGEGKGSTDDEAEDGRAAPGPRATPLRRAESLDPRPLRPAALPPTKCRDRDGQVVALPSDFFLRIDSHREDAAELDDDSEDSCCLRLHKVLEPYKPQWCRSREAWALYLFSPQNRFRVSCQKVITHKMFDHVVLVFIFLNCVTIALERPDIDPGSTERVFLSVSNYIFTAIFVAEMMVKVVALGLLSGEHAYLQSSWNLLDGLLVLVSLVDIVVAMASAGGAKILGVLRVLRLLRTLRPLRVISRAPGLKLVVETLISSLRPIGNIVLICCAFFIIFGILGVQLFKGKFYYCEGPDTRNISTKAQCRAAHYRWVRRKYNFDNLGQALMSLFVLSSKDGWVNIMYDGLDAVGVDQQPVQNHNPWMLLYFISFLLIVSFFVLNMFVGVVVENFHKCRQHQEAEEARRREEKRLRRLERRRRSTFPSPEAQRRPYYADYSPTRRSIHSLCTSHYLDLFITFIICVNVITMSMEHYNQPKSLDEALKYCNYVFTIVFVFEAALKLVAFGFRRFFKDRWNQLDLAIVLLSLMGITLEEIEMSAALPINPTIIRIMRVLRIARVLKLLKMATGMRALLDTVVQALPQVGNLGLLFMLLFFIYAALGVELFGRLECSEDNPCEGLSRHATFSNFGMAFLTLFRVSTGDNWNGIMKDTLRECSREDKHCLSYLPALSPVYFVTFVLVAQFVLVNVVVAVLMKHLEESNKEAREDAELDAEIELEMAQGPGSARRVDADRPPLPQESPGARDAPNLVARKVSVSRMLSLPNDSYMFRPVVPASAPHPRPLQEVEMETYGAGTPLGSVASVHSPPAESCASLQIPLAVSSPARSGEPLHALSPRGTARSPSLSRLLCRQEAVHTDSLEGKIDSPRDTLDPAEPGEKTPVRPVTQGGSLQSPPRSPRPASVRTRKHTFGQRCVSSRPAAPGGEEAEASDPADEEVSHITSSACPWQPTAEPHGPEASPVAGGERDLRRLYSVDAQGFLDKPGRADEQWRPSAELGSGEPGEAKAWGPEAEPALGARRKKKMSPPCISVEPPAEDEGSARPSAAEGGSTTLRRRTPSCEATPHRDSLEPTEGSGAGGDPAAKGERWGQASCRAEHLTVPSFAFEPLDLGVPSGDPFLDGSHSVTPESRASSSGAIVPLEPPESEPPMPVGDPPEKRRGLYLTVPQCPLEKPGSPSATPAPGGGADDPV
CYP2C9 act – activators of human CYP2C9 | recombinant CYP2C9, luciferin-H conversion, luminescence; active compounds read high; factor 1 = untreated enzyme, 0 = blocked | activation factor at 5 µM | 1.4% of 96,000 active;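 active = activation factor of 2 or more for CYP2C9 at a 5 µM dose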;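 note: 0 = sulfaphenazole-blocked wells and 1 = vehicle-only wells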
Numbers without * were called inactive; . = not tested or not shown. Most compounds without a hit are left out; they make up all but 27% or so of the library.

SMILES	CYP2C9 inh	CYP2C19 activ	CYP2C19 inh	Cav3 T inh	CYP2C9 act
Cc1ccc2c(Cl)cc(Cl)c(OCC(=O)NCc3ccco3)c2n1	-21	0.9	13	.	1.2
Cc1ccc(S(=O)(=O)NC2=C(N3CCN(Cc4ccccc4)CC3)C(=O)c3ccccc3C2=O)cc1	63*	1.1	-5	.	0.4
Cc1ccc(CN(c2ccc(C(=O)Nc3ccc4c(c3)OCO4)cc2)S(C)(=O)=O)cc1	40	0.6	44	-0.43	0.6
CC(C)N(Cc1nc(-c2ccc(Cl)cc2)no1)C(=O)C12CC3CC(CC(C3)C1)C2	4	1	2	0.14	1
Cc1ccc(C)c(S(=O)(=O)NCCOc2nc(NC(C)C)nc(NC(C)C)n2)c1	59*	0.2	78*	-1.7	0.4
O=[N+]([O-])c1ccc(Cl)c(/C=N/N2CCN(Cc3ccccc3)CC2)c1	-80	1	4	-0.29	1.8
O=C(Cn1c(C(=O)NCc2ccco2)cc2sccc21)c1ccccc1	39	0.7	29	.	0.6
COc1cccc(C2NC(=O)NC(O)(C(F)(F)F)C2C(=O)c2cccnc2)c1OC (stereo not drawn)	49	0.1	92*	1.3	0.5
CC(=O)N(CCC(Cc1ccccc1)c1ccc2c(c1)OCO2)Cc1ccc(Cl)cc1 (stereo not drawn)	75*	0.2	76*	-3.1*	0.2
Cc1ccc(S(=O)(=O)N2CCCN(S(=O)(=O)c3ccc(C(F)(F)F)cc3)CC2)cc1	-149	0.7	33	-0.044	2.5*
COc1ccccc1C(=O)O/N=C(/C)c1ccc(N2C(=O)C3CCCCC3C2=O)cc1 (stereo not drawn)	-227	0.5	54*	-1.2	3.3*
CC(=O)OCC(=O)Nc1ccc(Cl)cc1Cl	0	0.9	9	0.5	1
CCOC(=O)N1CCN(C(=O)c2ccc(CS(=O)(=O)c3ccccc3OC)o2)CC1	22	1	-3	-0.62	0.8
O=C(c1ccc2snnc2c1)N1CCN(c2ccccc2)CC1	65*	0	100*	-0.18	0.3
Cc1ccc(CSc2nnnn2C)cc1	12	0.3	74*	0.01	0.9
O=C(c1ccccc1)c1coc2ccc(O)c(Cl)c12	64*	0.1	90*	-0.15	0.4
COc1ccccc1NC(=S)N(CCc1c(C)[nH]c2ccccc12)Cc1cccs1	36	0.4	58*	-2.3	0.6
COc1ccc(CNC(=O)C2CC(=O)N(c3ccc(OCC(=O)N4CCCCC4)cc3)C2)cc1 (stereo not drawn)	47	0.7	32	-0.002	0.5
O=c1[nH]c2ccsc2c(=O)n1-c1ccc(F)c(Cl)c1	25	0.7	30	0.37	0.7
COc1cc2[nH]ccc(=O)c2cc1OC	.	.	.	-0.88	.
CC1=C(C(=O)OCc2ccccc2)C(c2ccccc2OC(F)F)NC(=O)N1 (stereo not drawn)	15	0.6	44	-1.5	0.9
COC(=O)c1cc(C(=O)Nc2cc(C)ccn2)cc([N+](=O)[O-])c1	26	0.9	13	0.54	0.7
N=c1n(CCN2CCOCC2)c2ccccc2n1CC(O)COc1ccccc1 (stereo not drawn)	-10	1.1	-11	-0.6	1.1
COCCOC(=O)c1[nH]c2c(c1C)C(=O)CC(c1ccc(F)cc1)C2 (stereo not drawn)	98*	0.2	83*	-0.18	0
Fc1ccc(OCCOCCNCC2CCCO2)cc1 (stereo not drawn)	.	.	.	-0.35	.
SMILES	CYP2C9 inh	CYP2C19 activ	CYP2C19 inh	Cav3 T inh	CYP2C9 act
CN1C(=O)C2(NCCc3c2[nH]c2ccccc32)c2ccccc21 (stereo not drawn)	15	0.2	81*	0.71	0.9
COc1cccc(NC(=O)CCN2CCN(c3ccccc3F)CC2)c1	33	0.6	38	-0.96	0.7
O=C(OCN1C(=O)c2ccccc2C1=O)c1ccccc1	-61	0.3	68*	.	1.6
Nc1cc(N2CCCCC2)c(Cl)cc1[N+](=O)[O-]	53*	0.2	80*	.	0.5
COc1cccc(-c2cn3nc4c(nc3n2)CCCC4)c1	50*	0	96*	0.2	0.5
CC(C)(C)OC(=O)N1CC=C2C(C#N)=C(N)C(C#N)(C#N)[C@H](c3cccnc3)[C@H]2C1	15	0.9	12	0.44	0.8
O=C(COC(=O)c1cccc(S(=O)(=O)N2CCc3ccccc32)c1)NC1CCS(=O)(=O)C1 (stereo not drawn)	31	0.6	42	-0.075	0.7
COc1ccccc1Nc1nc(-c2sc(NC(=O)c3ccc([N+](=O)[O-])cc3)nc2C)cs1	78*	0.6	44	.	0.2
CCSc1nnc(NC(=O)Cc2ccc(OC)c(S(=O)(=O)N3CCOCC3)c2)s1	30	1	-4	0.01	0.7
O=C(COC(=O)C1CC(=O)N(Cc2ccco2)C1)c1ccc(OC(=O)c2ccco2)cc1 (stereo not drawn)	.	.	.	-0.096	.
Cc1ccc(C(=O)CSc2n[nH]c(-c3ccco3)n2)cc1C	36	0.8	24	-0.7	0.6
CCCCn1c(CN2C(=O)c3ccccc3C2=O)nc2ccccc2c1=O	28	0.9	6	.	0.7
CSc1nc2nc(-c3ccccc3)cc(C(F)(F)F)n2n1	31	0.9	15	-0.31	0.7
CCOC(=O)c1ccc(NC(=O)NS(=O)(=O)c2ccc(C)cc2)cc1	12	0.9	12	.	0.9
CC(=O)Nc1ccc(S(=O)(=O)N2CCN(Cc3ccncc3)CC2)cc1	54*	0.1	95*	-0.0039	0.5
Cc1cc(Cl)ccc1OCC(=O)NCc1ccncc1	82*	0	95*	0.45	0.2
Cc1cccc(Nc2nc(N)nc(CN3CCN(C)CC3)n2)c1	96*	1.2	-18	.	0
CC(C)Cn1c(CN(C)Cc2ccccc2)nc2c1c(=O)n(C)c(=O)n2C	81*	0.9	12	0.51	0.2
O=C(Cc1cccs1)Nc1nc(-c2ccccc2)cs1	61*	0.5	51*	-2	0.4
COc1ccc(CNCc2ccco2)cc1OCc1ccccc1	-5	0.4	65*	-0.33	1.1
O=C1NN(c2ccc(F)c(Cl)c2)C(=O)/C1=C\c1cccc(OC(=O)c2cccs2)c1	51*	1.2	-17	0.2	0.5
COc1cc2c(C(=O)N3CCN(Cc4ccc5c(c4)OCO5)CC3)cn(C)c(=O)c2cc1OC	3	0.9	11	.	1
Cc1[nH]nc2c1C(c1cn[nH]c1-c1ccc(F)cc1)C(C#N)=C(N)O2 (stereo not drawn)	13	0.8	15	.	0.9
Cn1c(=O)[nH]c(=O)c2c1nc(N1CCCCC1)n2CCCSc1nc2ccccc2s1	.	.	.	-1.4	.
COc1ccc2c(c1)nc(SCC(=O)c1ccc(Br)s1)n2C	51*	0.3	72*	0.14	0.5
COC(=O)c1[nH]c2ccc(C)cc2c1NC(=O)CCN1CCN(C2CCCCC2)CC1	-7	0.9	5	0.51	1.1
C=CCn1c(O)c(C=Nc2ccc(Cc3ccncc3)cc2)c(=O)[nH]c1=S	83*	0.1	88*	-0.095	0.2
COCCNc1ncnc2c1cnn2Cc1ccc(Cl)cc1	-15	0.2	82*	0.62	1.2
CSc1ccc(-c2nnn(Cc3ccccn3)n2)cc1	26	0.3	67*	.	0.7

Source: PubChem
